KCNQ2 block: rat KCNQ2 potassium channel inhibitors, primary screen, cell-based, CHO-K1, FluxOR thallium flux, B-score | 20 min; hits give low values | B-score at 10 µM | 1.1% of 310,000 active;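 active means fluorescence ratio B-score at most minus 3 library SDs, with starting brightness B-score within 2 library SDs, cut at about -5.5 in these data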
KCNQ2 pot: potentiators of rat KCNQ2 potassium channel; Potassium voltage-gated channel subfamily KQT member 2 (Rattus norvegicus), O88943; CHO-K1 KCNQ2, FluxOR thallium flux fluorescence; hits give high values; 0.54% of 310,000 active; B-score at 10 µM;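 active means fluorescence ratio B-score at least 3 SD of library B-scores, with initial fluorescence B-score within 3 of them, cut at about 5.3 in these data; same plate scores as AID 2156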;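 further: B-score of peak minus minimum over baseline fluorescence ratio after K+ and Tl+ stimulus; positive B-score means potentiation of KCNQ2 with more thallium influx and brighter signal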
Kir21 conf inh: mouse Kir2.1 channel blockers, retest, confirmation, cell-based, FluxOR thallium flux, duplicate. shares compounds with KCNQ2 pot. Kir2.1-expressing cells, FluxOR thallium flux fluorescence; hits give low values. Tl flux remaining, % of negative control (hits give low values), % at 10 µM. 41% of 2,300 active. AID 2032, 2009;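 active means Primary-screen hit whose thallium flux fell at least 3 control SD below untreated wells in both duplicates, with normal baseline fluorescence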
HEK293 ctr: alters thallium flux in parental HEK293 cells, Kir2.1 counter-screen; shares compounds with KCNQ2 pot; FluxOR thallium flux fluorescence; 0% = unstimulated blank wells; FluxOR signal as % of negative control (100 = no effect), % at 10 µM; 19% of 2,300 active; AID 2105;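 active means dye signal at least 3 control SD above or below untreated wells in both duplicates, raw fluorescence within 3, either direction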;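 further: percent is based on the flux ratio of peak minus minimum fluorescence over baseline F0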
CHO-K1 Tl ctr: nonspecific thallium flux increase in parental CHO-K1, confirmation, counter-screen for KCNQ2 potentiator project, cell-based, FluxOR thallium flux, duplicate. shares compounds with KCNQ2 pot. parental CHO-K1 cells, FluxOR thallium flux fluorescence; zero = vehicle mean+3SD, 100% = vehicle-minus-blank window. activity increase over 3SD of controls, % at 10 µM. 43% of 1,200 active;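 active means signal rise of at least 3 SD above the untreated control mean, in both duplicate wells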;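 further: counter screen of KCNQ2 potentiator hits so any rise reflects channel-independent effects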
KCNQ1 pot spec: human KCNQ1 channel potentiation off-target, confirmation, selectivity assay for KCNQ2 potentiator project, cell-based, CHO, FluxOR thallium flux | shares compounds with KCNQ2 pot | CHO KCNQ1 stable, FluxOR thallium flux fluorescence; beyond 3SD, as % of vehicle-control signal | activation over 3SD threshold, % at 10 µM | 28% of 1,200 active | AID 2283, 2010;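 active means fluorescence ratio rise of at least 3 SD of vehicle wells above their mean, in both replicate wells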
KCNQ2 pot conf: rat KCNQ2 channel potentiators, confirmation, cell-based, CHO, FluxOR thallium flux, duplicate; CHO-KCNQ2 cells, FluxOR thallium flux fluorescence; 68% of 1,200 active; AID 2287, 2010; potentiation, less the hit threshold, % at 10 µM; shares compounds with KCNQ2 pot;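 active means fluorescence ratio rising 3 SD or more over the vehicle control mean in both replicates, plus primary screen hit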;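 further: peak minus minimum thallium fluorescence divided by baseline after K/Tl stimulus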
Kir21 spec: mouse Kir2.1 channel activation off-target, confirmation, selectivity assay for KCNQ2 potentiator project, cell-based, HEK293, FluxOR thallium flux; activity over 3SD threshold, % at 10 µM; 2% of 1,200 active; shares compounds with KCNQ2 pot; HEK293 Kir2.1, FluxOR thallium flux fluorescence;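 active means fluorescence ratio rise of at least 3 SD above the vehicle-control mean, seen in both replicates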
KCNQ2 W236L MoA: potentiators of retigabine-insensitive KCNQ2 W236L, mechanism study for KCNQ2 potentiator project, cell-based, rat KCNQ2 W236L, CHO, automated patch clamp. shares compounds with KCNQ2 pot. automated patch clamp current. current increase over 3SD of negative controls (%), hits give high values, % at 25 µM. 10% of 940 active. AID 2558, 2010;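 active means current increase at least 3 SD of the untreated controls above them in both duplicate recordings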
Target sequence (O88943 whole entry W236L, looked up): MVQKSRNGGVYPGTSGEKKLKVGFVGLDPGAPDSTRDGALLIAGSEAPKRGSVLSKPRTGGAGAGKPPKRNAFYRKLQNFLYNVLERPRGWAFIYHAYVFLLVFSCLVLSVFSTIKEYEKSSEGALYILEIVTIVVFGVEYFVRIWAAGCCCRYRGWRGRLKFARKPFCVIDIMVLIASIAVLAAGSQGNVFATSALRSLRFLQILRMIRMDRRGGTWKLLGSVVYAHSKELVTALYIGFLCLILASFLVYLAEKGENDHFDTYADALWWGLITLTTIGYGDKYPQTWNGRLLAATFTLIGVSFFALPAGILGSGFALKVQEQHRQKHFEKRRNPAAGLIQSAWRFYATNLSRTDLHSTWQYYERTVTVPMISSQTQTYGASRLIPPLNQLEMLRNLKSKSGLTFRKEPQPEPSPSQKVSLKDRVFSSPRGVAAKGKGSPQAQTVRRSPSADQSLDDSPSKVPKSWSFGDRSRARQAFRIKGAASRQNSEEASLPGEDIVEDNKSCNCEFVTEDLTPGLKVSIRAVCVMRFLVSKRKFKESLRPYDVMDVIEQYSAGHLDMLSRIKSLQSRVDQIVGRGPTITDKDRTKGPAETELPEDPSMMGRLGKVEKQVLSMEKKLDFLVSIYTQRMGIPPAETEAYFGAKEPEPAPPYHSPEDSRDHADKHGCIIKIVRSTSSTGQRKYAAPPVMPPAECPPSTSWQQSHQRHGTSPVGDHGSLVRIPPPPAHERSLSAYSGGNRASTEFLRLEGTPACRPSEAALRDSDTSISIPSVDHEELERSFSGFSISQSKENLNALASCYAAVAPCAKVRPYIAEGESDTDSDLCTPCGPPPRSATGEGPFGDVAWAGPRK
Large screens that a line does not name were inactive (follow-up assays come after a bar, where shown); ! = a repeat was not active. Hits are enriched below; roughly 1.6% of the tested compounds scored in any of these assays.

C=C(C)CSc1[nH]c(=O)cc(C)c1C#N	none
CC(Sc1ccc(Cl)cc1)C(=O)N(C)CC(=O)Nc1ccc(N2CCOCC2)cc1 (configuration not stated)	none
CN(C)CCNC(=O)COc1ccc(C23CC4CC(CC(C4)C2)C3)cc1	none (no result: KCNQ2 pot) | Kir21 conf inh 41.0% | HEK293 ctr inactive
O=C(NC(=S)NCc1ccccc1)c1ccccc1F	none
O=C(Nc1cccc(N2C(=O)C3CCCCC3C2=O)c1)c1ccccc1 (configuration not stated)	none
CCOc1ccc(N(C(=O)CNS(=O)(=O)c2ccccc2)C(CC)C(=O)NCc2ccco2)cc1 (configuration not stated)	none
NC(=NCCCCCCN=C(N)/N=C(\N)Nc1ccc(Cl)cc1)/N=C(\N)Nc1ccc(Cl)cc1	KCNQ2 pot 6.98! | Kir21 conf inh inactive | HEK293 ctr inactive | CHO-K1 Tl ctr 3.9 | KCNQ1 pot spec inactive | KCNQ2 pot conf 44.3 | Kir21 spec inactive
Cc1cccc(N2CCN(C(=O)C(Cc3ccccc3)NC(N)=O)CC2)c1C (configuration not stated)	none
CC1CCCC(C)N1C(=O)COC(=O)Cc1ccc(Cl)cc1 (configuration not stated)	none (no result: KCNQ2 pot)
Nc1c(C(=O)c2ccc(Br)cc2)oc2ccccc12	none
COc1cccc(NC(=O)NCCCSC2CCCCC2)c1	KCNQ2 pot 6.54 | Kir21 conf inh inactive | HEK293 ctr inactive | CHO-K1 Tl ctr inactive | KCNQ1 pot spec inactive | KCNQ2 pot conf 13.4 | Kir21 spec inactive | KCNQ2 W236L MoA inactive
C=CCOc1c(Br)cc(/C=N/O)cc1OCC	none (no result: KCNQ2 pot)
Oc1ccc2ccccc2c1CNc1ccc(Br)cc1	none (no result: KCNQ2 pot)
CC(C)c1ccc(C(C)NCCS(=O)(=O)c2ccc(Cl)cc2)cc1 (configuration not stated)	none (no result: KCNQ2 pot) | Kir21 conf inh 56% | HEK293 ctr inactive
COCCCNC(=O)CCCn1c(=O)c2ccccc2n(Cc2cccc([N+](=O)[O-])c2)c1=O	none
CC(=O)Nc1cccc(C(=O)OC(C)C(=O)NCc2ccc3c(c2)OCO3)c1 (configuration not stated)	none
Cc1ccc(Nc2cc(C)nc3ccc(C)cc23)cc1	none | Kir21 conf inh 48.5% | HEK293 ctr inactive
O=c1c2ccccc2nc(SCc2ccccc2Cl)n1Cc1ccccc1	none (no result: KCNQ2 pot)
CCCCCCc1cc2cc(S(=O)(=O)c3ccc(F)c(Cl)c3)c(=O)oc2cc1O	none (no result: KCNQ2 pot)
C=C(C)Cn1c(SCC#N)nc2ccccc2c1=O	none
Fc1cccc(Cl)c1CSc1nnc(CNc2ccccc2)o1	none (no result: KCNQ2 pot)
CC1=NN(C(=O)c2ccc(Cl)cc2)C(O)(c2ccccc2)C1 (configuration not stated)	KCNQ2 pot 20 | Kir21 conf inh inactive | HEK293 ctr inactive | CHO-K1 Tl ctr inactive | KCNQ1 pot spec inactive | KCNQ2 pot conf inactive | Kir21 spec inactive | KCNQ2 W236L MoA inactive
Cc1cccc(NC(=S)NC(=O)c2ccco2)c1C	KCNQ2 pot 9.9 | Kir21 conf inh inactive | HEK293 ctr 364% | CHO-K1 Tl ctr inactive | KCNQ1 pot spec inactive | KCNQ2 pot conf 46 | Kir21 spec inactive | KCNQ2 W236L MoA inactive
CCN(CC)C(=O)CSc1nc2ccccc2c(=O)n1CC	none
c1ccc(-c2ccc(OCCCNC3CCCC3)cc2)cc1	none (no result: KCNQ2 pot) | Kir21 conf inh 42.5% | HEK293 ctr inactive
O=c1c2ccccc2nc(/C=C/c2ccccc2)n1CCCO	none
O=C(Nc1ccc(OCc2ccccc2)cc1)Nc1cccnc1	KCNQ2 pot 7.23 | Kir21 conf inh inactive | HEK293 ctr inactive | CHO-K1 Tl ctr inactive | KCNQ1 pot spec 63.7 | KCNQ2 pot conf 11.3 | Kir21 spec inactive | KCNQ2 W236L MoA inactive
N#Cc1c(N2CCN(C(=O)c3ccccc3)CC2)nc(-c2ccccc2)c2c1CCCC2	none (no result: KCNQ2 pot)
CSc1ccc(CNCC(O)c2ccccc2)cc1 (configuration not stated)	none (no result: KCNQ2 pot) | Kir21 conf inh 59.0% | HEK293 ctr inactive
COc1cc(NC(=O)c2ccccc2)cc(OC)c1	KCNQ2 pot 16.6 | Kir21 conf inh inactive | HEK293 ctr inactive | CHO-K1 Tl ctr inactive | KCNQ1 pot spec inactive | KCNQ2 pot conf 30.1 | Kir21 spec inactive | KCNQ2 W236L MoA inactive
COc1ccccc1OCC(=O)NCCNC(=O)COc1ccccc1OC	none (no result: KCNQ2 pot)
O=[N+]([O-])c1ccc(S(=O)(=O)c2ccccc2)nc1	KCNQ2 block -5.9 | Kir21 conf inh inactive | HEK293 ctr 70%
Cc1ccccc1Nc1nc(NCc2ccco2)c2ccccc2n1	KCNQ2 block -6.3 | Kir21 conf inh 16% | HEK293 ctr inactive
CCOC(=O)c1cccc(NC(=O)CSc2nnc(COc3ccccc3)n2CC)c1	none (no result: KCNQ2 pot)
Oc1cccc(Nc2nc(NCC3CCCO3)c3ccccc3n2)c1 (configuration not stated)	none (no result: KCNQ2 pot)
CCOC(=O)c1c(-c2cccs2)csc1NC(=O)CCCC(=O)O	none
Cn1cnnc1SCC(=O)NCCc1ccc(Cl)cc1Cl	none (no result: KCNQ2 pot)
CCN(c1cccc(C)c1)S(=O)(=O)c1cc2c3c(c1)CCC(=O)N3CCC2	none (no result: KCNQ2 pot) | Kir21 conf inh inactive | HEK293 ctr inactive
COc1cc(Cl)c(C)cc1NC(=O)CC1CCCC1	KCNQ2 pot 5.8 | Kir21 conf inh inactive | HEK293 ctr inactive | CHO-K1 Tl ctr inactive | KCNQ1 pot spec inactive | KCNQ2 pot conf 24 | Kir21 spec inactive | KCNQ2 W236L MoA inactive
CC(C)CNC(=O)COc1cccc(C(=O)NCc2ccccc2)c1	none
Cc1c(CCC(=O)NCCC(=O)O)c(=O)oc2c(C)c3oc4c(c3cc12)CCCC4	none
CCOc1ccccc1CNc1nnnn1C	none
Nc1nn(S(=O)(=O)c2cccc3nsnc23)cc1-c1ccc(Br)cc1	KCNQ2 pot 8 | Kir21 conf inh inactive | HEK293 ctr inactive | CHO-K1 Tl ctr inactive | KCNQ1 pot spec 8.4 | KCNQ2 pot conf inactive | Kir21 spec inactive
